According to PubChem BioAssay (NCATS):
“And” between values parts separate entries of the source, which are not always exact repeats. Identical values can stand only once. Unmarked numbers belong to inactive results. The call rests on the fitted dose curve.
Potency means the concentration at half of the fitted maximal effect.

Each molecule was assayed against Glucocorticoid receptor (Homo sapiens) (UniProt P04150) (assay: GR-EFC Redistribution (AID 451)). Settings: CHO-K1 GR-EFC translocation, beta-gal luminescence, 2 h.
Chain of Glucocorticoid receptor (Homo sapiens) (P04150 whole entry, looked up): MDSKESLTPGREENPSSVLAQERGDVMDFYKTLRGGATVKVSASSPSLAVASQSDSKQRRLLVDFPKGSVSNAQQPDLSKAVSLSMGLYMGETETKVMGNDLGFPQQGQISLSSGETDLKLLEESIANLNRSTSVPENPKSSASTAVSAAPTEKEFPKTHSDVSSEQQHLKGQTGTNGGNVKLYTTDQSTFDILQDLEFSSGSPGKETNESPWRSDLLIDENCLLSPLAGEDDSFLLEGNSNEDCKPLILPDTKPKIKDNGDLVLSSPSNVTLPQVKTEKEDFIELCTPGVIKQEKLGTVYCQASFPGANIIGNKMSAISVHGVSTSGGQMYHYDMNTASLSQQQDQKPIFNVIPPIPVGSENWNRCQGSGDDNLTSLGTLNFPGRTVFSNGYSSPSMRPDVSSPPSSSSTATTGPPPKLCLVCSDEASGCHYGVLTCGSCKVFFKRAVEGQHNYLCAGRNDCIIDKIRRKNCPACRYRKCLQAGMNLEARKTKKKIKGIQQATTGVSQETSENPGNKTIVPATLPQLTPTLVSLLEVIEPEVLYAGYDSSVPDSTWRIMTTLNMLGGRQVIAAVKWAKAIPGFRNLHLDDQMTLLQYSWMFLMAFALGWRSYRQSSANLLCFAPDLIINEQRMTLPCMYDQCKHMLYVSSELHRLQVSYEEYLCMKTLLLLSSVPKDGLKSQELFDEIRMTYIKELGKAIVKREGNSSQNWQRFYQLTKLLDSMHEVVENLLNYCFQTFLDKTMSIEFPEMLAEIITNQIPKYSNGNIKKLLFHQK
Text: NIH Molecular Libraries Screening Centers Network [MLSCN]
NIH Chemical Genomics Center [NCGC]
The glucocorticoid receptor (GR) is a cytoplasmic receptor that belongs to the nuclear receptor family of ligand-dependent transcription factors. Upon glucocorticoid binding to its receptor, the glucocorticoid-GR complex translocates into the nucleus, where it binds as a dimer to specific DNA sequences (glucocorticoid response elements), enhancing or suppressing transcription of a wide variety of glucocorticoid-responsive genes. In addition to their important roles in normal physiology and metabolism, glucocorticoids are administered exogenously as treatments for a wide variety of allergic, autoimmune, and neoplastic conditions. Identification of compounds that modulate aspects of GR signalling would be useful in dissecting glucocorticoid response pathways as well as developing GR modulators with more targeted clinical effects.
Traditionally, GR modulators have been identified using receptor binding or direct transactivation assays. However, assays for glucocorticoid-dependent nuclear translocation can also be used to screen for compounds affecting GR signaling.
Immunocytochemical staining has been used to assay for GR translocation, but is not suitable for high throughout screening due to the multiple reagent addition and wash steps required. Recently, a novel cell-based GR assay in Enzyme Fragment Complementation (EFC) format was developed by DiscoveRx (Fremont, CA). The assay uses EFC of b-galactosidase (b-gal) as an indicator of GR-translocation in engineered CHO-K1 biosensor cells. The enzyme acceptor (EA) fragment of b-gal resides in the nucleus , as designed through the use of a proprietary set of sequence additions and modifications. The small peptide enzyme donor (ED) fragment of b-gal is fused directly to the C-terminus of GR, and is localized in the cytoplasm is the absence of receptor signaling. Upon binding to a GR ligand, the complex translocates to the nucleus, where intact enzyme activity is restored by complementation and b-gal activity is detected. We optimized this GR-EFC assay in homogenous 1536-well plate assay format for high throughput screening.
NCGC Assay Protocol Summary:
CHO-K1 cells stably expressing NLS-enzyme acceptor fragment (EA) of b-gal and GR-enzyme donor (ED) fragment of b-gal were maintained in F12 medium (Invitrogen, Carlsbad, CA) at 37 Celsius degrees under a humidified atmosphere containing 5% CO2 and 95% air. The medium contained 10% FBS, 2 mM L-glutamine, 50 U/ml penicillin 50 ug/ml streptomycin, and 250 ug/ml hygromycin and 500 ug/ml G418 (Invitrogen).
GR-translocation was measured beta-gal enzyme activity using the PathHunter Detection Kit containing cell membrane permeablizing reagent and beta-gal substrate (DiscoveRx, Fremont, CA). All compounds were screened as titrations from 0.6 nM to 46 uM final concentration. The assay was performed in 1536-well format as follows:
5 uL cell suspension (1,000 cells)/well
Incubation at 37 Celsius degrees for two hours
1.25 uL 1X detection buffer from the kit supplied by DiscoveRx
Incubation at room temperature for one hour
Read plate in luminescence mode in ViewLux plate reader (PerkinElmer)
Keywords: NIH Roadmap, MLSCN, MLI, MLSMR, GR-EFC, GREFC, qHTS, NCGC
For `N.N.N.N.N.N.N.N.N.N.N.N.N.N.O.O.[Ru].[Ru].[Ru]`, the Potency was greater than 46 µM. For `COc1ccc(-n2c(=O)c(-c3cccs3)nc3cnc(Oc4ccccc4)nc32)cc1`, the Potency was greater than 46 µM. In the case of `CSc1nc(C)cc(Nc2ccc(O)c(CN3CCOCC3)c2)n1`, the Potency is reported as greater than 9.22 µM. Molecule `O=C(O)c1cccc(N=Nc2c(S(=O)(=O)O)ccc3c2C(=O)c2ccccc2C3=O)c1O` has a Potency greater than 9.22 µM. In the case of `Cn1c(=O)c2[nH]c(SCc3ccccn3)nc2n(C)c1=S`, the Potency is reported as greater than 9.22 µM. `O=C(CC(=O)c1ccncc1)c1ccccc1` was tested, and the Potency was greater than 9.22 µM. Molecule `COc1ccc2nc(NCN3C(=O)c4ccccc4C3=O)sc2c1` has a Potency greater than 9.22 µM. Work on `Nc1ncnc2c1nc(-c1ccccc1)n2[C@H]1O[C@@H](CO)[C@@H](O)[C@H]1O` yielded a Potency greater than 9.22 µM. `CC[C@@H]1CN2CCc3cc(OC)c(OC)cc3[C@H]2C[C@@H]1C[C@H]1NCCc2cc(OC)c(OC)cc21` was tested, and the Potency was > 20.6 µM and > 46 µM. `CC(C)(C)c1cc2c(O)c(c1)Cc1cc(C(C)(C)C)cc(c1O)Cc1cc(C(C)(C)C)cc(c1O)Cc1cc(C(C)(C)C)cc(c1O)Cc1cc(C(C)(C)C)cc(c1O)Cc1cc(C(C)(C)C)cc(c1O)Cc1cc(C(C)(C)C)cc(c1O)Cc1cc(C(C)(C)C)cc(c1O)C2` was tested, and the Potency was greater than 9.22 µM. Molecule `[N-]=[N+]=CC(=O)COC(=O)c1ccccc1` has a Potency greater than 9.22 µM. In the case of `O=C1C[C@H]2OCC=C3CN4CC[C@@]5(C(=O)O)[C@H](N1)[C@H]2[C@H]3C[C@H]45`, the Potency is reported as greater than 9.22 µM. With `O=C(O)CCNc1ncnc2nc[nH]c12` the Potency was greater than 9.22 µM. Molecule `C[C@H](NCCN(C)C)[C@@H]1CCC2C3CCc4cc(O)ccc4[C@H]3CCC21C` (stereo not given in full) has a Potency greater than 9.22 µM. `O=C1C=C(Nc2nc(C(=O)O)cc(=O)[nH]2)c2ccccc2C1=O` was tested, and the Potency was greater than 9.22 µM. Work on `CN(C)c1ncnc2c1ncn2CCn1cnc2c(N(C)C)ncnc21` yielded a Potency greater than 9.22 µM. With `O=C(O)CCC/C=C\C[C@H]1[C@@H](/C=C\[C@@H](O)C2Cc3ccccc3C2)[C@H](F)C[C@H]1O` the Potency was greater than 46 µM. For `NC(=O)SCC(=O)Nc1ccc2ncccc2c1`, the Potency was greater than 9.22 µM. `C[C@@]12CC(=O)[C@@H]3[C@@H](CCC4=CC(=O)CC[C@]43C)[C@@H]1CC=C2CC(=O)O` gave a Potency greater than 9.22 µM. Work on `CSCC[C@@H](C(=O)O)N(C)C` yielded a Potency greater than 9.22 µM. In the case of `O=S(=O)(c1cnccc1N1CCN(CCO)CC1)N1CCCC1`, the Potency is reported as greater than 9.22 µM. Molecule `Cc1cc(SCC(=O)c2ccccc2)nc2ccccc12` has a Potency greater than 9.22 µM. With `O=C(O)[C@@H](O)[C@@H](O)[C@H](O)C(=O)CO` the Potency was greater than 9.22 µM. In the case of `C(=Nc1ccc2c(c1)Cc1ccccc1-2)c1ccccn1`, the Potency is reported as greater than 9.22 µM. Work on `O=C(c1cc(Br)ccc1O)c1cc(Br)ccc1O` yielded a Potency greater than 9.22 µM. `Cc1ccc(-c2nnc(-c3ccc4ccccc4c3)o2)cc1` was tested, and the Potency was greater than 9.22 µM. `CN(C)C(=O)c1ccc(-c2nc(Nc3ccc(F)cc3)c3ccccc3n2)cc1` gave a Potency greater than 46 µM. `Oc1ccc2ccccc2c1Cc1c(O)ccc2ccccc12` was tested, and the Potency was greater than 9.22 µM. `O=C(O)/C=C\C=C/c1ccc2c(c1)OCO2` was tested, and the Potency was greater than 9.22 µM. For `CC(C)(CCC(C)(C)c1ccccc1)c1ccccc1`, the Potency was greater than 9.22 µM. Molecule `O=P(O)(O)O[C@@H]1O[C@H](CO)[C@@H](O)[C@H](O)[C@@H]1O` has a Potency greater than 9.22 µM. Molecule `S=c1[nH]nc(SCc2ccccc2Cl)c2[nH]cnc12` has a Potency greater than 9.22 µM. Molecule `O=C(O)[C@H]([C@H]1NCCS1)N1Cc2ccccc2C1` has a Potency greater than 9.22 µM. Work on `c1ccc2c[n+](CCCC[n+]3ccc4ccccc4c3)ccc2c1` yielded a Potency greater than 9.22 µM. For `Nc1ccn([C@H]2O[C@H](CO)[C@@H]3[O][Sn]([c]4ccccc4)([c]4ccccc4)[O][C@H]32)c(=O)n1`, the Potency was greater than 9.22 µM. `CCOC(=O)c1c2c(n3ccccc13)C(=O)c1ccccc1C2=O` was tested, and the Potency was greater than 9.22 µM. Molecule `Cc1c2cccc(Sc3ccccc3)c2c2c3c(cccc13)[S+](c1ccccc1)C2` (stereo not given) has a Potency greater than 9.22 µM. Molecule `O=C(O)C(Cc1cccs1)C(=O)O` has a Potency greater than 9.22 µM. Work on `O=C(CSc1nc2ccccc2s1)c1sc2sc3ccccc3[n+]2c1O` yielded a Potency greater than 9.22 µM. In the case of `c1ccc2sc(SCN(C3CCCCC3)C3CCCCC3)nc2c1`, the Potency is reported as greater than 9.22 µM.
